Laboratory results reported in the supplement of paper PMC10011410.
± gives the standard deviation of the averaged measurements.

Tested on: AmpC beta-lactamase (E. coli)
Test: AmpC inhibition relative to DMSO; higher = more inhibition
Procedure, shortened: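 This aggregation counter-screen used E. coli AmpC β-lactamase (5 nM) in 50 mM sodium phosphate, pH 7.0, with or without 0.01% Triton X-100 and 1.0% DMSO. Compounds at 4, 11, 33 and 100 μM were incubated with enzyme for 5 min at RT before nitrocefin was added. Absorbance at 482 nm was followed for 5 min, and rates were background-subtracted against enzyme-free wells. Percent inhibition is relative to DMSO controls, as the mean of four technical replicates.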

[1] = 4 µM, detergent: 0.01% Triton X-100
[2] = 11 µM, detergent: 0.01% Triton X-100
[3] = 33 µM, detergent: 0.01% Triton X-100
[4] = 100 µM, detergent: 0.01% Triton X-100
[5] = 100 µM, detergent: no detergent

Row | Structure (SMILES) | AmpC inhibition [1] [%] | AmpC inhibition (4 µM, detergent: no detergent) [%] | AmpC inhibition [2] [%] | AmpC inhibition (11 µM, detergent: no detergent) [%] | AmpC inhibition [3] [%] | AmpC inhibition (33 µM, detergent: no detergent) [%] | AmpC inhibition [4] [%] | AmpC inhibition [5] [%]
1 | COc1cc(/C=C/C(=O)CC(=O)/C=C/c2ccc(O)c(OC)c2)ccc1O | 10.4 ± 4.2 | 5.89 ± 9 | 5.4 ± 4.4 | 39.2 ± 7.2 | -1.8 ± 2.5 | 71.1 ± 12 | -2.46 ± 13 | 67.3 ± 7.6
2 | C=C(C)[C@@H](CC=C(C)C)C[C@@]12C[C@@H](CC=C(C)C)C(C)(C)[C@@](CC=C(C)C)(C(=O)/C(=C(\O)c3ccc(O)c(O)c3)C1=O)C2=O | 13.6 ± 17 | 0.481 ± 8.4 | -2 ± 19 | 17.9 ± 7.4 | 5.26 ± 8.2 | 63 ± 4.7 | -8.29 ± 6.4 | 97.95 ± 0.64
3 | CNC(=O)Nc1ccc2c(c1)[C@@]1(CC2)OC(=O)N(CC(=O)N(Cc2ccc(F)cc2)[C@@H](C)C(F)(F)F)C1=O | 9.1 ± 0.37 | 2.44 ± 8.2 | 6.71 ± 1 | 7.48 ± 3.8 | -0.0601 ± 2.8 | -5.13 ± 2 | -4.9 ± 5.7 | -1.81 ± 4.7
4 | CCCCCOc1ccc(/C=C\c2cccc(O)c2C(=O)O)cc1 | -1.02 ± 4.7 | -1.47 ± 3.3 | 7.71 ± 5.1 | 27.2 ± 7.2 | 5.08 ± 5.7 | 69 ± 16 | 14 ± 3 | 99.2 ± 1.4
5 | COC1=CC=C(S(=O)(O/N=C2C=C(C(C(C)=C\2)=O)C)=O)C=C1 | 2.45 ± 1.2 | -3.63 ± 5.6 | 6.48 ± 2.3 | 3.85 ± 1.5 | 6.35 ± 3.8 | 0.996 ± 9.5 | 8.37 ± 3.3 | -1.7 ± 3.7
6 | CC1(C)CCC2=C(O1)c1ccccc1C(=O)C2=O | 10.1 ± 3.2 | 0.565 ± 6.8 | 2.63 ± 1.6 | -4.82 ± 5.1 | 6.33 ± 3.7 | -16.2 ± 7.7 | -0.871 ± 3.1 | 4.94 ± 2
7 | O=C1C(Cl)=C(NCCN2CCOCC2)C(=O)c2ncccc21 | 8.96 ± 3 | 0.538 ± 7 | 5.66 ± 0.9 | 0.224 ± 2.9 | 5.99 ± 7.4 | -1.42 ± 2.1 | 6.05 ± 2 | -4.13 ± 5.6
8 | ClC1=CC=C(C2=CSC(N/N=C3CCCC/3)=N2)C=C1 | 5.11 ± 3.4 | 11.8 ± 4.8 | 4.35 ± 2.1 | 6.62 ± 2.3 | 1.83 ± 7 | 14.2 ± 9 | 7.09 ± 4.1 | 1.99 ± 3.6
9 | COc1ccc(/C(Cl)=C(/C=O)c2ccc(OC)cc2)cc1 | -3.57 ± 3.7 | -5.33 ± 6.8 | 3.37 ± 5.7 | 3.21 ± 3.9 | 8.7 ± 7.1 | 0.384 ± 4.4 | 3.87 ± 1.3 | 12.1 ± 2.9
10 | Cl.Cl.O=C(O)Cn1nnc(-c2ccc(CN(CCCCOc3ccc(CN4CCCC4)cc3)CCc3ccccc3)cc2)n1 | 7.51 ± 5.3 | -18.8 ± 5 | 6.13 ± 8.3 | -17.6 ± 4.2 | 3.69 ± 2.6 | -26.9 ± 12 | 11 ± 6.5 | 5.89 ± 17
11 | O=C(NNS(=O)(=O)c1ccccc1)c1cc(-c2ccnnc2)ccc1F | 9.2 ± 1.8 | 2.19 ± 10 | 3.76 ± 1.8 | 16.9 ± 8 | 3.27 ± 1.3 | 5.35 ± 1.6 | 12.2 ± 5.5 | 11.9 ± 7.5
12 | O=C1/C(=C/c2ccc(O)c(Br)c2)CCC/C1=C\c1ccc(O)c(Br)c1 | 4.59 ± 5 | 7.44 ± 6.5 | 9.28 ± 8.5 | 55.4 ± 9.9 | 5.98 ± 3.4 | 78.6 ± 1.3 | -4.62 ± 5.8 | 81.8 ± 1.7
13 | O=C(O[C@@H]1Cc2c(O)cc(O)cc2O[C@@H]1c1cc(O)c(O)c(O)c1)c1cc(O)c(O)c(O)c1 | 9.27 ± 1.3 | 11.2 ± 18 | 4.89 ± 2 | 16 ± 3.1 | 4.57 ± 1.2 | 19.6 ± 14 | 1.23 ± 6.1 | 30.2 ± 1.1
